FBW7 activator: FBW7 E3 ligase activators, primary screen, biochemical, AlphaScreen, human. normalized activity (activation), % at 26.1 µM. 650,000 compounds, 0.13% hits. AlphaScreen FBW7–phospho-cyclin E peptide binding, activator screen. AID 1259310, 2017. F-box/WD repeat-containing protein 7 (Homo sapiens), Q969H0; in the data active means normalized activity above about 1.9%;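 further: purified mutant Fbw7 with reduced substrate affinity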
Target sequence (Q969H0 whole entry, looked up): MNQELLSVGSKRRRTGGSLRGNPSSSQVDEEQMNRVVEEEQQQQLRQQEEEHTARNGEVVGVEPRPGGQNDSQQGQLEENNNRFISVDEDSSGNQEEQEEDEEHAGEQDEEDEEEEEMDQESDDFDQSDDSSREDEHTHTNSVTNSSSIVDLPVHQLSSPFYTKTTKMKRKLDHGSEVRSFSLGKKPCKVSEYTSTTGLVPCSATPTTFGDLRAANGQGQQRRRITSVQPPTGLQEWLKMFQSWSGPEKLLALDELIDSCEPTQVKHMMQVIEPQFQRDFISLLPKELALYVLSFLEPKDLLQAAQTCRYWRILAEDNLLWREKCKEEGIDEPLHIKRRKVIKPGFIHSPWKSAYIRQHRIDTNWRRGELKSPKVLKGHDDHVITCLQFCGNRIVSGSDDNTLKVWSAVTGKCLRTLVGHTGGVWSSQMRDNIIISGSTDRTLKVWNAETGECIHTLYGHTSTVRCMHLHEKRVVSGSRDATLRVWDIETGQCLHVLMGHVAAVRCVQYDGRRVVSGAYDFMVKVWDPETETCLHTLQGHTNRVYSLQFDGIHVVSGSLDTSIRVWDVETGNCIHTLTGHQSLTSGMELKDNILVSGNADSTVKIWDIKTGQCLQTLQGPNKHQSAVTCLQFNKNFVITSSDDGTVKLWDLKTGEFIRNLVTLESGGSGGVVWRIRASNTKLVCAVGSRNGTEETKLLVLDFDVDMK
MITF primary: MITF inhibitors, primary screen, biochemical, AlphaScreen, human; Microphthalmia-associated transcription factor (Homo sapiens), O75030; AlphaScreen MITF homodimerization, bead proximity signal; inhibition, % at 2.6 µM; 650,000 compounds, 0.91% hits; in the data active means inhibition above about 50%
GPR151 activ: activators of human GPR151, primary screen, cell-based, PathHunter beta-arrestin, luminescence; activation, % at 11.2 µM; AID 1508602, 2020; PathHunter beta-arrestin GPR151 cells; 650,000 compounds, 1% hits; in the data active means activation above about 4.9%
TEAD-YAP block: TEAD-YAP interaction inhibition, primary screen, TEAD-YAP interaction inhibitor project, luminescence, HEK-TIYL cells | inhibition, % at 9.12 µM | AID 1259422, 2018 | 640,000 compounds, 1.4% hits | TEAD-Gal4/YAP UAS-luciferase luminescence; in the data active means inhibition above about 32%
Of the large screens only hits and unclear results are named; the others gave an inactive call. A selection: hits, their analogues and other compounds. The true share with any hit is near 3.5%.

COc1ccc(-c2cc3ccccc3oc2=O)cc1N	TEAD-YAP block 33
CCOc1ccc(-c2nn3c(COc4ccccc4)nnc3s2)cc1	none
CC(C)CC(=O)Nc1ccc2c(c1)C(=O)Nc1ccccc1O2	none
c1cncc(-c2nc3c4ccccc4nc(N4CCC(N5CCCCC5)CC4)n3n2)c1	TEAD-YAP block 46
CCOc1ccc(S(=O)(=O)Nc2ccc3oc(C)c(C(=O)OCCOC)c3c2)cc1	TEAD-YAP block 57.3
COc1ccccc1OCC(=O)N/N=C/c1ccccc1	none
Cc1ccc(/C=C/C(=O)C2C(=O)c3ccccc3C2=O)cc1	TEAD-YAP block 41
COc1ccc(-c2nnc(SCC(=O)NCc3ccccc3)nc2-c2ccc(OC)c(OC)c2)cc1OC	TEAD-YAP block 47.3
O=C1NN(S(=O)(=O)c2ccc(Cl)cc2)C2Cc3ccccc3C12 (centres undefined)	none
N#Cc1ccc(NC(=O)c2cc([N+](=O)[O-])ccc2Sc2nnnn2-c2ccccc2)cc1	none
CCCNc1nc(NCCN2CCOCC2)nc2nc[nH]c12	none
CC[n+]1ccc(/C=C/c2cccc(OC)c2OC)cc1	TEAD-YAP block 34.1
COc1ccc(Br)cc1/C=C/C(=O)c1ccco1	TEAD-YAP block 61
COc1ccc2c(c1)OCC(Cc1ccc(OC)c(O)c1)C2=O (centres undefined)	TEAD-YAP block 50
Cc1sc2nc(-c3cccnc3)nc(NCc3cccnc3)c2c1C	MITF primary 73, TEAD-YAP block 68
CCOC(=O)c1cccc(Nc2cc(C)nc3c(C)cc(C)cc23)c1	none
Cc1ccnc(SCc2nc3ccc(Cl)cn3c2Br)n1	none
N#CC1=C(N)Oc2cc(N)ccc2C1c1ccc(C(F)(F)F)cc1 (centres undefined)	none
c1cc(-c2ocnc2-c2ccc3cn[nH]c3c2)cc(Nc2ccc(N3CCOCC3)cc2)n1	TEAD-YAP block 58.4
COc1cc(CN2CCN(S(=O)(=O)c3ccccc3)CC2)cc(OC)c1OC	none
O=C(O)CCCN1C(=O)/C(=C\c2ccc(O)cc2)SC1=S	TEAD-YAP block 66.5
Cc1c(C(=O)NCc2cccnc2)sc2ncnc(N3CCN(c4ccccn4)CC3)c12	TEAD-YAP block 34.7
Fc1ccc(-c2cn3c4c(sc3n2)CCCC4)cc1	TEAD-YAP block 52
COc1cccc(C(=O)/C=C/Nc2ccccc2OC)c1	TEAD-YAP block 64
CC(=O)c1ccc(NC(=O)NNC(=O)c2cccc(N(C)C)c2)cc1	none
Cc1ccccc1OCCCC(=O)Nc1sc2c(c1C(N)=O)CCC(C)C2 (centres undefined)	none
O=c1c2cc3ccccc3cc2[nH]c(=S)n1-c1ccccc1C(F)(F)F	none
COc1ccc2oc(-c3cccc(NC(C)=O)c3)nc2c1	TEAD-YAP block 40
O=C1C2CCCCC2C(=O)N1c1ccc2c(c1)CCC2 (centres undefined)	none
NC(=O)c1ccc(-c2cccc(C(=O)NCCc3ccc(O)cc3)c2)cc1	none
c1ccc(-n2cnc3c(Nc4ccc(N5CCOCC5)cc4)nc(Nc4cccnc4)nc32)cc1	TEAD-YAP block 41
C=CCN(c1ccccc1)S(=O)(=O)c1ccc(F)c(C(=O)Nc2ccc(CC)cc2)c1	none
COc1cccc(C(=O)Nc2cc(C)on2)c1	none
CC1CCCN(C2(O)C(=O)Nc3c(C(F)(F)F)cccc32)C1 (centres undefined)	none
Nc1ccc2oc(-c3cccc4c(Br)cccc34)nc2c1	TEAD-YAP block 65
Cc1ccc(-c2noc(CCC(=O)NC(C)C)n2)cc1	none
CCOc1ccc(C2C(C(=O)OCCSCC)=C(C)NC3=C2C(=O)C(C(=O)OC)C(C)C3)cc1 (centres undefined)	none
CCCCNS(=O)(=O)c1ccc2nc(SCC(C)=O)[nH]c2c1	TEAD-YAP block 33.6
CC(=O)NC(c1cccc([N+](=O)[O-])c1)c1ccc2cccnc2c1O (centres undefined)	MITF primary 74, TEAD-YAP block 83
Fc1cc(-c2nc(Nc3ccc(CN4CCCCC4)cc3)ncc2F)cc(N2CCOCC2)c1	TEAD-YAP block 92
COc1ccc(Cl)cc1C(=O)On1c(-c2ccc(Br)cc2)nc2ccccc2c1=O	FBW7 activator 3.2
OCCC1CCCCN1c1ccnc2c(-c3cccc4ccccc34)cnn12 (centres undefined)	none
CCc1ccc2c(c1)NC(=O)C2(C)Cc1cccc(C(=O)OC)c1 (centres undefined)	TEAD-YAP block 44.1
O=C1CCCN1CCCNc1nc(NCCO)c2ncn(C3CCCCC3)c2n1	FBW7 activator 1.9

Source: PubChem BioAssay (The Scripps Research Institute Molecular Screening Center)
